Reference: PubChem BioAssay AID463173 (ICCB-Longwood Screening Facility, Harvard Medical School, 2010)
Screen size: about 52,000 compounds; about 4,300 (8.3%) were called active. What follows is part of a selection rich in actives, with near analogues and random picks from the rest. A number with no mark means an inactive call. Rule as the data show it: active = survival mostly below about 52% (no sharp cut-off); inactive = mostly above about 56%.

Each compound was assayed on DeltatarO mutant (assay: growth inhibition of S. aureus wild type versus tarO mutant, primary screen, teichoic acid synthesis inhibitors, RN4220, OD600 (AID 463173)). Settings: OD600, 18 h, stronger effect = lower value, screened at 18.75 µg/mL (by protocol).

Row | SMILES | survival
1 | CCOC(=O)Cc1c(C)nc2cc(C)nn2c1C | 98%
2 | Cc1ccc(OCCCCn2nnc3sc4c(c3c2=O)CCCC4)cc1 | 48% (active)
3 | Cc1cccc(OCC(=O)Nc2nc3c(s2)CC(C(C)(C)C)CC3)c1C (stereo not given) | 105%
4 | COc1ccc(-c2nc(CSCC(=O)N3CCN(c4ccc(OC)cc4)CC3)c(C)o2)cc1 | 77%
5 | CCCCOc1cccc(C(=O)Nc2cc(NC(=O)c3ccco3)ccc2OC)c1 | 23% (active)
6 | Fc1cccc(Cl)c1Cn1c(-c2cccs2)nc2ccccc21 | 21% (active)
7 | O=C(NCc1ccc(Cl)cc1)c1cc2c(s1)-c1ccccc1SC2 | 58%
8 | O=c1c2ccccc2nc(-c2ccccc2)n1CCCn1ccnc1 | 107%
9 | COc1cccc(Cn2nnc3c(=O)[nH]c(C4CCN(C(=O)c5ccccc5Cl)CC4)nc32)c1 | 14% (active)
10 | Cc1cccc(Nc2nc3nonc3nc2Nc2cccc(C)c2C)c1C | 66%
11 | CCCN(CCC)C(=O)CSc1c2c(nc3ccc(Cl)cc13)CCCC2 | 38% (active)
12 | Cc1ccc(C2CCN(C(=O)Nc3ccc(Cl)cc3)C2)cc1 (stereo not given) | 81%
13 | Cc1ccc2c(c1)CC(C)N2S(=O)(=O)c1nnc(NC(=O)C(C)C)s1 (stereo not given) | 58%
14 | COc1ccc(-c2c3c(=O)n(C)c(=O)n(C)c3cn2-c2cccc(N)c2)cc1 | 79%
15 | Cc1ccc(C(=O)Nc2nnc(S(=O)(=O)N3c4ccccc4CC3C)s2)cc1 (stereo not given) | 30% (active)
16 | Cc1cc(F)ccc1NC(=O)CCSc1nc(-c2ccco2)cc(C(F)(F)F)n1 | 45%
17 | CCOC(=O)c1c(C)oc2ncnc(Nc3cc(C)cc(C)c3)c12 | 94%
18 | O=C(Nc1ccc(F)cc1)c1ccc(Cn2nc(N3CCN(c4ccccc4)CC3)ccc2=O)o1 | 82%
19 | COCCn1c(C)cc(O)c(C(c2ccccc2F)N2CCN(c3ccccc3)CC2)c1=O (stereo not given) | 79%
20 | COc1ccc(C(=O)N2CCC(c3nc4ccccc4s3)CC2)cc1Cl | 62%
21 | Cc1c(NC(=O)c2cc(=O)c3cc(Cl)ccc3o2)c(=O)n(-c2ccccc2)n1C | 43% (active)
22 | CCOC(=O)CCc1c(C)nc2c(-c3ccccc3)c(C)[nH]n2c1=O | 87%
23 | Cc1cccc(C(=O)N(Cc2ccco2)Cc2ccccc2F)c1 | 102%

Row | SMILES | survival
24 | COc1ccccc1CNC(=O)CCn1c(=O)c2ccccc2n(CC(=O)Nc2ccc(C)cc2Cl)c1=O | 77%
25 | CCS(=O)(=O)N1CCc2cc(C(=O)NCc3ccccc3)ccc21 | 68%
26 | O=C(CSc1nc2c([nH]c3ccccc32)c(=O)n1-c1ccc(Cl)cc1)NC1CCCCC1 | 87%
27 | Cc1ccc(Nc2nc(Nc3ccc(C)c(C)c3)nc(N3CCOCC3)n2)cc1C | 34% (active)
28 | Cc1cccc(CC(=O)NCCc2csc(-c3ccc(C(F)(F)F)cc3)n2)c1 | 101%
29 | CC1CCN(S(=O)(=O)c2nnc(NC(=O)c3cccc(Cl)c3)s2)CC1 | 23% (active)
30 | CCOc1ccc(-n2c(SCC(=O)Nc3cccc(Cl)c3)nc3c(oc4ccccc43)c2=O)cc1 | 58%
31 | CCc1ccc(CN(C(=O)c2nc(SC)ncc2Cl)C2CCS(=O)(=O)C2)cc1 (stereo not given) | 71%
32 | CCc1nn2c(-c3ccco3)ccnc2c1-c1ccc(F)cc1 | 81%
33 | CC(CNC(=O)C1CCN(Cc2cc3ccccc3n2Cc2ccccc2)CC1)c1ccccc1 (stereo not given) | 47% (active)
34 | O=C(Nc1cccc(C(F)(F)F)c1)c1cc(-c2ccc3c(c2)OCCO3)on1 | 116%
35 | COc1ccccc1CNC(=O)c1cc(S(=O)(=O)N2CCCCCC2)cn1C | 113%
36 | O=C1C(=O)N(C2CCN(C(=O)c3ccc(Cl)cc3)CC2)CCN1Cc1ccc(F)cc1 | 78%
37 | Cc1cc(C)n(-c2nnc(Nc3ccc(C(C)C)cc3)c3ccccc23)n1 | 80%
38 | CSc1ccc(CNC(=O)CCn2ccc3cc(S(=O)(=O)N4CCCC4)ccc32)cc1 | 100%
39 | CCC1SC(C)C/C(=N\O)C1C (stereo not given) | 105%
40 | COC(=O)c1c(-c2cccs2)csc1NC(=O)c1ccc(C(C)C)cc1 | 73%
41 | Cc1nc(C)c(-c2ccc(SCC(=O)Nc3ccc(Cl)c(Cl)c3)nn2)s1 | 46% (active)
42 | O=C(O)c1ccc(C2Nc3ccccc3-c3nnc(SCc4ccc(Cl)cc4)nc3O2)cc1 (stereo not given) | 85%
43 | CCOC(=O)c1ccccc1NC(=O)c1cc2c(s1)-c1c(C)cccc1OC2 | 137%
44 | CC(C)Oc1ccc(C(=O)N(Cc2ccco2)Cc2cccs2)cc1 | 36% (active)
45 | Cc1cc(C)c(NC(=O)C(C)n2nc(-c3ccc(C)c(C)c3)ccc2=O)c(C)c1 (stereo not given) | 63%
46 | CCOc1ccc(-n2c(C)nc3cc(C(=O)NCCC4=CCCCC4)ccc32)cc1 | -4% (active)

Row | SMILES | survival
47 | COC(=O)c1c(C)sc(-c2c(-c3ccc4c(c3)OCCO4)[nH]c3c2c(=O)n(C)c(=O)n3C)c1O | 43% (active)
48 | CCC(OC(=O)CN1C(=O)c2ccccc2C1=O)C(=O)NC1CCCC1 (stereo not given) | 83%
49 | O=C(NCc1ccccc1)C1CCCN(c2ncccn2)C1 (stereo not given) | 88%
50 | CCCCCn1c(=O)[nH]c2cc(C(=O)NCc3ccc(Cl)cc3)ccc2c1=O | 71%
51 | Cc1cc(C)cc(NC(=O)Nc2ccc3nc(N4CCN(C)CC4)cc(C)c3c2)c1 | 117%
52 | COc1ccccc1CNC(=O)c1cn(C)c2ccc(S(=O)(=O)N3CCC(C)CC3)cc2c1=O | 92%
53 | Cc1ccc(CCNc2nc3ccccc3c3nc(-c4cccnc4)nn23)cc1 | 66%
54 | COc1cc(CN(C(=O)Nc2cccc(Cl)c2)c2ccccn2)cc(OC)c1OC | 68%
55 | COc1ccc(NC(=O)c2ccco2)cc1NC(=O)COc1ccccc1 | 45% (active)
56 | O=C(Nc1ccc(-c2nc3cc(NC(=O)c4ccc(Cl)cc4)ccc3o2)cc1)c1ccc(Cl)cc1 | 88%
57 | CCC(C(=O)Nc1cccc(Cl)c1C)n1nc(C)c2sc3ccccc3c2c1=O (stereo not given) | 72%
58 | COC(=O)c1sccc1S(=O)(=O)N1CCN(c2ccccc2OC)CC1 | 74%
59 | CCN(CC)C(=O)CSc1nc2c(c(=O)n(C)c(=O)n2C)n1Cc1ccccc1 | 76%
60 | CCN(c1ccc(C)cc1C)S(=O)(=O)c1nnc(NC(=O)c2ccccc2OC)s1 | 55%
61 | Cc1ccc(-c2cc3c(n2-c2ccc(F)cc2)CC(C)(C)CC3=O)cc1 | 98%
62 | CCc1ccc(NC(=O)c2sc3nc(C)cc(C)c3c2NC(=O)c2ccccc2OC)cc1 | 69%
63 | Cc1ccc(Cn2c(C(=O)O)c(CNCCc3cccs3)c3ccc(C)cc32)cc1 | 82%
64 | COc1cc(OC)c(NC(=O)CCCn2nc(C)c3c(C)n(-c4ccccc4)nc3c2=O)cc1Cl | 32% (active)
65 | COc1cccc(OCc2nc3ccccc3n2CCOc2ccc(C)cc2)c1 | 36% (active)
66 | CCOC(=O)c1cc(-c2ccc(F)cc2)n(CCC(=O)Nc2cc(OC)cc(OC)c2)c1C | 71%
67 | CCC(C)n1c(SCC(=O)Nc2ccccc2C(=O)OC)nc2ccsc2c1=O (stereo not given) | 17% (active)
68 | Cc1cc(=O)n2nc(N3CCC(C(=O)NCCCOC(C)C)CC3)sc2n1 | 100%
69 | O=C(Nc1cc(C(F)(F)F)ccc1Cl)c1noc2c1CCCCC2 | 82%

Row | SMILES | survival
70 | CCOC(=O)c1ccc(Nc2c(-c3ccc(O)cc3)nc3nc[nH]n23)cc1 | 91%
71 | Cc1ccc(C2=CC(c3ccccc3F)n3c(nc4ccccc43)N2)cc1C (stereo not given) | 70%
72 | CCOC(=O)Cc1csc(NC(=O)CSc2nc3c(C)c(C)ccc3cc2C#N)n1 | 78%
73 | Cc1cccc(Oc2nc3c(c(=O)n(C)c(=O)n3C)n2C)c1 | 123%
74 | CCOc1cc(C(=O)N2CCn3c4c(c5cc(C)ccc53)CCCC42)cc(OCC)c1OCC (stereo not given) | 56%
75 | COc1ccc(Nc2nc3ccc(C)cc3nc2-n2nc(C)cc2C)cc1Cl | 69%
76 | CCCCn1c(SCC(=O)Nc2cccc(OC)c2)nc2c(sc3ccccc32)c1=O | 88%
77 | Cc1cccc(C)c1NC(=O)C(=O)NCC(c1cccnc1)N1CCc2ccccc21 (stereo not given) | 62%
78 | COc1ccccc1CNC(=O)c1ccc2c(c1)nc(C)n2-c1cccc(C)c1 | 74%
79 | COc1ccc(OCc2ccc(-c3nc(C#N)c(NCc4cccnc4)o3)o2)cc1 | 56%
80 | Cc1ccccc1C(=O)Nc1ccc(-c2nc3ccccc3o2)cc1 | 101%
81 | CC(C)CCNC(=O)c1cccc(Nc2nc3ccccc3n3nnnc23)c1 | 39% (active)
82 | Cc1ccc(C)c(N2CCN(S(=O)(=O)c3cnc(N)nc3)CC2)c1 | 86%
83 | O=C(Nc1ccc2nc(SCCOc3ccccc3Cl)sc2c1)c1cccs1 | 49%
84 | CCc1ccc(NC(=O)CC2C(=O)N(c3ccc(Cl)cc3)C(=O)N2Cc2ccco2)cc1 (stereo not given) | 91%
85 | CCCC12CN3CC(CCC)(CN(C1)C3c1c(C)[nH]c(=O)[nH]c1=O)C2=O (stereo not given) | 109%
86 | CCn1c(CNC(=O)C(OC)c2ccccc2)nnc1SC (stereo not given) | 87%
87 | COc1ccc(C2Nc3ccccc3-n3c(-c4ccccc4)c4c(=O)n(C)c(=O)n(C)c4c32)cc1 (stereo not given) | 79%
88 | Cc1cccc(CCNC(=O)c2nc(-c3ccc(Cl)cc3)n3c2CCCCC3)c1 | 89%
89 | Cc1ccccc1Cc1c(C)nc2nc(SCC(=O)N(C)c3ccccc3)nn2c1C | 78%
90 | CC(C)c1ccc(NC(=O)N2CCN(c3ccc(Cl)c(Cl)c3)CC2)cc1 | 87%
